# According to PubChem BioAssay (Tox21):
# “And” between values parts separate entries of the source, which are not always exact repeats. Identical values can stand only once. Inconclusive results are not listed. Entries that show only a call come without a potency. A structure can be active in one record and inactive in another. The source made the active and inactive calls. Calls come from the whole dose curve; as a rule, active = well fitted cell-killing curve with a large enough effect in the repeat runs; inconclusive = weak or mixed curves, or effect the other way; inactive = flat fitted curve, though single readings scatter.
# Experiment: qHTS RealTime-Glo MT Cell Viability Assay in HEK293 cells - 24 hour (AID 1224886); note: nearly all actives have a fitted effect of over 50% in size; for activity change, negative = cytotoxicity: top concentration of the series differs between compounds
# Details: RealTime-Glo luminescence; series mostly up to 76.8 µM; activity change, negative = cytotoxicity: at the top concentration
# Text: National Center for Advancing Translational Sciences [NCATS]
# NIH Chemical Genomics Center [NCGC]
# U.S. Environmental Protection Agency [EPA]
# National Institutes of Environmental Health Sciences [NIEHS]
# National Toxicology Program [NTP]
# U.S. Food and Drug Administration [FDA]
# Measure of cell viability is critical in the cell-base assay. Analysis of cell viability is necessary for the characterization of cell responses to cytotoxic drugs and environmental stress. A RealTime-Glo MT Cell Viability Assay to monitor cell viability in real time of continues cell culture during 40 hours of compound treatment was used to screen Tox21 10K library compounds in Hek293 cells. The RealTime-Glo MT Cell Viability Assay is a nonlytic, homogeneous, bioluminescent method to measure cell viability in real time using a simple, plate-based method. The assay involves adding NanoLuc luciferase and a cell-permeant prosubstrate to cells in culture. Viable cells reduce the proprietary prosubstrate to generate a substrate for NanoLuc luciferase. This substrate diffuses from cells into the surrounding culture medium, where it is rapidly used by the NanoLuc Enzyme to produce a luminescent signal. The signal correlates with the number of viable cells, making the assay well suited for cytotoxicity studies.
# Tox21 Assay Protocol Summary:
# The mixture of Hek293 cell suspension and reagents were dispensed at 600cells/6 ul/well in 1536-well tissue culture treated black solid bottom plates using a Multidrop dispenser. After the assay plates were incubated at a 37 C/5% CO2 incubator for 5 hours, 23 nL of compounds dissolved in DMSO, positive and negative controls was transferred to the assay plate by a pintool work station. The plates were incubated at 37 C for 40 hours. The luminescence intensity were measured at 0h, 8h, 16h, 24h, 32h and 40h time points using ViewLux plate reader during compound treatment.
# Potency is the fitted concentration of half-maximal effect.
SMILES,Potency,"activity change, negative = cytotoxicity"
CCCCCCCC(=O)OCC(COC(=O)CCCCCCC)OC(=O)CCCCCCC,inactive,
CCCc1cc(=O)[nH]c(=S)[nH]1,inactive,
Cc1ncc([N+](=O)[O-])n1C,inactive,
C1=CC2C3C=CC(C3)C2C1 (stereo not given),,-1.54% (inactive)
CC(=O)CCC(=O)O,inactive,
Cc1ccc(S(=O)(=O)O)cc1,inactive,
CN[C@H]1CC[C@@H](c2ccc(Cl)c(Cl)c2)c2ccccc21,21.3 µM (active),
O=c1[nH]cnc2c1ncn2[C@H]1CC[C@@H](CO)O1,inactive,
NC(=O)c1cccnc1,inactive,
CC(=O)CC(c1ccccc1)c1c(O)c2ccccc2oc1=O (stereo not given),inactive,
O=CC(=O)c1ccccc1,,9.31% (inactive)
CNNCc1ccc(C(=O)NC(C)C)cc1,inactive,
O=C1NC(=O)C(c2ccccc2)(c2ccccc2)N1,inactive,
CCCCCCCCCCCC[N+](C)(C)Cc1ccccc1,4.28 µM (active) and 4.23 µM (active) and 3.01 µM (active),
CCOC(N)=O,inactive,
C1CCC(C(CC2CCCCN2)C2CCCCC2)CC1 (stereo not given),16.9 µM (active),
Nc1ccc(S(N)(=O)=O)cc1,inactive,
CC(C)C(=O)Nc1ccc([N+](=O)[O-])c(C(F)(F)F)c1,17.9 µM (active) and 21.9 µM (active) and 10.7 µM (active),
CCN(Cc1c(F)cccc1Cl)c1c([N+](=O)[O-])cc(C(F)(F)F)cc1[N+](=O)[O-],43.6 µM (active),
Nc1ccc([N+](=O)[O-])cc1O,,1.25% (inactive)

SMILES,Potency,"activity change, negative = cytotoxicity"
CS(=O)(=O)OCCCCOS(C)(=O)=O,inactive,
CN(C)C(=S)SC(=S)N(C)C,2.24 µM (active) and 2.19 µM (active) and 6.74 µM (active),
C=CCc1ccc(O)c(OC)c1,inactive,
CCCCOC(=O)c1ccc(O)cc1,22.1 µM (active) and 19.5 µM (active),
Cc1ncc([N+](=O)[O-])n1CCO,inactive,
CN1CCc2cccc3c2[C@H]1Cc1ccc(O)c(O)c1-3,14 µM (active) and 8.17 µM (active) and 23.9 µM (active),
OC[C@H]1O[C@H](O[C@]2(CCl)O[C@H](CCl)[C@@H](O)[C@@H]2O)[C@H](O)[C@@H](O)[C@H]1Cl,inactive,
CC1(C)O[C@@H]2C[C@H]3[C@@H]4CCC5=CC(=O)C=C[C@]5(C)[C@@]4(F)[C@@H](O)C[C@]3(C)[C@]2(C(=O)CO)O1,inactive,
CN(C)CCOC(c1ccccc1)c1ccccc1,inactive,
CCCCC1(COC(=O)CCC(=O)O)C(=O)N(c2ccccc2)N(c2ccccc2)C1=O,inactive,
CN(N=O)C(=O)N[C@@H]1[C@@H](O)[C@H](O)[C@@H](CO)O[C@@H]1O,inactive,
COc1ccc2c(c1)c(CC(=O)O)c(C)n2C(=O)c1ccc(Cl)cc1,inactive,
NS(=O)(=O)O,inactive,
O=S1(=O)OC(c2ccc(O)cc2)(c2ccc(O)cc2)c2ccccc21,inactive,
O=c1[nH]cc(F)c(=O)[nH]1,inactive,
CC(C)NCC(O)c1ccc(O)c(O)c1 (stereo not given),48.4 µM (active) and inactive,
CCCCCCc1ccc(O)cc1O,19.6 µM (active) and 11 µM (active),
Cc1cc(C)nc(NS(=O)(=O)c2ccc(N)cc2)n1,inactive,
O=C(Nc1ncc([N+](=O)[O-])s1)c1cccs1,,-17% [at 35.3 µM] (inactive)
CCCCC(CC)C(=O)O (stereo not given),inactive,
